The list is not random: actives were taken first. Their share in the collection is about 7.6%.
HCV NS3h FP: HCV NS3 helicase inhibitors, primary screen, biochemical, fluorescence polarization, ChemBridge library; Hepatitis C virus NS3 helicase; 16,000 tested, 1.6% active; inhibition, % at 100 µM; AID 687043, 2013; NS3h Cy5-dT15 DNA binding;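 active means inhibition above the average over every tested compound plus 3 SD, cut at about 40% in these data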
Cy5 interf NS3h: Cy5 fluorescence quenchers or enhancers, artefact control for HCV NS3 helicase inhibitor project, biochemical, ChemBridge library, Cy5 readout | Cy5-dT15 DNA with NS3h, fluorescence interference; actives lie on both sides; signal over control mean, under 1 quenches | fluorescence interference ratio at 100 µM | 16,000 tested, 6% active | AID 720488, 2013;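 active means compound fluorescence over control fluorescence at most 0.8, a quencher, or at least a set upper limit, an enhancer; inactive means ratio between 0.8 and the set upper limit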
An asterisk follows results filed as active.

SMILES | HCV NS3h FP | Cy5 interf NS3h
COc1cc(/C=C2\NC(=S)NC2=O)ccc1OC(=O)C12CC3CC(CC(C3)C1)C2 | 7 | 0.68*
O=C1c2cccc3cccc(c23)C(=O)N1/N=C\c1cccc([N+](=O)[O-])c1 | -8 | 0.74*
CC(=O)CC(=O)Nc1ccc(Cl)c(C(F)(F)F)c1 | 4 | 0.68*
COC(=O)C1=C(C)NC2=C(C(=O)c3ccccc32)C1c1ccc(OCc2ccc(Cl)cc2Cl)cc1 (stereo unspecified) | 1 | 0.89
COc1cc([N+](=O)[O-])ccc1N1C(=O)C2C3C=CC(C4CC34)C2C1=O (stereo unspecified) | 9 | 0.75*
CCOC(=O)CC(=O)Nc1nc2ccc(Br)cc2s1 | 3 | 1
COc1ccc(/C=N\n2cnnc2)cc1Br | -15 | 1
CC1CCN(c2cccc3c2C(=O)c2ccccc2C3=O)CC1 | 8 | 1
COCP(=O)(c1ccccc1)c1ccccc1 | -9 | 0.91
Cc1ccc(N2C(=O)NC(=O)/C(=C\c3ccc(-c4ccc([N+](=O)[O-])cc4Cl)o3)C2=O)cc1 | 6 | 0.88
COc1ccc(CN2CCN(Cc3ccc(OC)c(OC)c3OC)CC2)c(OC)c1 | -1 | 1.1
O=Cc1ccc(OC(=O)c2ccccc2I)cc1 | 15 | 0.7*
Cc1ccc(C2CC(C(F)(F)F)n3ncc(C(=O)N4CCSCC4)c3N2)cc1 (stereo unspecified) | 15 | 0.49*
Cc1cc(C)c(N=Cc2c(C)[nH]n(-c3ccccc3)c2=S)c(C)c1 | 23 | 1.1
Cc1ccc(N=C2NC(=O)/C(=C/c3ccc(O)cc3)S2)cc1C | -4 | 0.94
O=C(NCC1CCCO1)c1nc2nc(-c3ccccc3)cc(C(F)(F)F)n2n1 (stereo unspecified) | -2 | 0.92
COc1ccc(/C(C)=N\N=C2/NC(=O)C(CC(=O)Nc3cc(Cl)ccc3Cl)S2)cc1 (stereo unspecified) | 10 | 1.2*
CCOc1ccc(N2C(=O)NC(=O)/C(=C\c3ccc(OCC)c(Cl)c3)C2=O)cc1 | 14 | 1
CC(NC(=O)CN(c1ccccc1)S(=O)(=O)c1ccccc1[N+](=O)[O-])c1ccccc1 (stereo unspecified) | 20 | 0.68*
CCc1c(C#N)c(N)nc(SCC(=O)c2ccc(Cl)c(Cl)c2)c1C#N | 8 | 0.98
Cc1cc(/C=C2\C(=O)NC(=O)N(c3cccc(F)c3)C2=O)c(C)n1C | 7 | 1.1
CCOC(=O)N1CCN(C(=O)C(C)N2C(=O)c3ccccc3C2=O)CC1 (stereo unspecified) | -2 | 1
O=C(CC1S/C(=N/N=C\c2ccccc2)NC1=O)Nc1ccc(Cl)cc1Cl (stereo unspecified) | -13 | 1.1
CCOC(=O)C1CCCN(C2CC(=O)N(c3ccc(C)cc3)C2=O)C1 (stereo unspecified) | 7 | 1.2*
C=C(C)c1cccc(C(C)(C)NC(=O)N2CCN(C/C=C/c3ccccc3)CC2)c1 | 10 | 0.65*
SMILES | HCV NS3h FP | Cy5 interf NS3h
O=C(Nc1cc(Cl)cc(Cl)c1)c1ccc2ccccc2c1 | 19 | 1.3*
CC(=O)N(C)N1c2ccccc2CCc2ccccc21 | 4 | 1.1
CC(=C=CC(C)(C)C1OCC(C)(C)CO1)CCC=C(C)C | -3 | 0.83
CCCCOc1ccc(C(=O)O/N=C(\c2ccncc2)c2ccc([N+](=O)[O-])cc2)cc1 | 10 | 0.75*
O=C1NC(=O)N(Cc2ccccc2)C(=O)/C1=C/c1cccs1 | 25 | 0.83
COc1ccc(OC)c(/C=C/C(=O)c2c(-c3ccccc3)c3cc(Br)ccc3[nH]c2=O)c1 | 12 | 1
Cc1ccc2nc(/C(C#N)=C/c3ccc([N+](=O)[O-])c(Cl)c3Cl)[nH]c2c1 | 7 | 0.96
COc1ccc(N(CC(=O)O)S(C)(=O)=O)cc1Cl | -2 | 1
O=C(O)c1ccc(C(=O)NCc2ccccc2)c(C(=O)O)c1 | -8 | 1
CCN(CC)c1ccc(/C=C2/SC(=S)N(CNc3cccc(C)c3)C2=O)cc1 | 9 | 0.65*
O=C(CSc1nc2ccc([N+](=O)[O-])cc2[nH]1)c1ccc2ccccc2c1 | 1 | 0.87
O=C1/C(=C\c2cccc(C(F)(F)F)c2)SC(=S)N1c1cccc(Cl)c1 | 7 | 1.1
CCOc1cc(/C=C2/C(=O)NC(=O)N(c3ccc(OC)cc3)C2=O)ccc1OCCOc1ccc([N+](=O)[O-])cc1 | 12 | 0.97
COc1cc(/C=C2/C(=O)NN(c3ccc(C)c(C)c3)C2=O)cc([N+](=O)[O-])c1O | 10 | 0.72*
CCOC(=O)C1=C(C)N=c2s/c(=C/c3ccc(I)o3)c(=O)n2C1c1ccccc1OC (stereo unspecified) | 13 | 0.73*
CC1=C(C(=O)Nc2ccc(C)c(Cl)c2)C(c2cccc([N+](=O)[O-])c2)NC(=O)N1 (stereo unspecified) | 1 | 0.9
CC12c3ccccc3C(c3ccccc31)C1C(=O)NNC(=O)C12 (stereo unspecified) | 11 | 0.66*
Cc1ccc(CSc2nnc(-c3cccc(F)c3)n2-c2ccccc2)cc1 | 4 | 0.88
Cc1cccc(C2OC3(C(=O)c4ccccc4C3=O)C3C(=O)N(c4ccc(C)c(Cl)c4)C(=O)C23)c1 (stereo unspecified) | 0 | 0.95
O=[N+]([O-])c1cc(S(=O)(=O)N2CCN(c3ccccc3)CC2)ccc1Cl | 4 | 0.97
Cc1ccc2oc(-c3ccc(NC(=O)Cc4ccccc4)cc3O)nc2c1 | -18 | 1
CC(C)(C)NC(=O)c1nn2c(c1Br)NC(c1cccs1)CC2C(F)(F)F (stereo unspecified) | -6 | 0.82
CCc1ccc(/C=C2\C(=O)NN(c3ccccc3)C2=O)cc1 | 22 | 1
CCOc1cc(C=C2C(=O)NC(=S)NC2=O)cc(Br)c1OCCOc1ccccc1C | 13 | 0.95
COc1ccc(C2CC(O)C(C)C(c3ccc(OC)cc3)N2)cc1 (stereo unspecified) | 16 | 0.73*
SMILES | HCV NS3h FP | Cy5 interf NS3h
CCOc1ccc(S(=O)(=O)N2CCOCC2)cc1 | 1 | 1.1
COC(=O)c1ccccc1NC(=O)Cn1c(SC)nc2ccccc21 | 6 | 1
CC1=NN(C(=O)c2cocc2C)C(O)(C(F)(F)F)C1 (stereo unspecified) | 2 | 1
CN(C)S(=O)(=O)c1ccc(C(=O)Nc2cc(Cl)cc(Cl)c2)cc1 | 4 | 1
Cc1ccc(C(=O)/C=C2\C(=O)Nc3ccccc32)cc1 | 15 | 0.95
COc1ccc(-n2cnc3cc(Nc4nnc(C)c5ccccc45)ccc32)cc1 | 5 | 0.74*
Nc1ccc[n+](CC(=O)c2ccccc2)c1 | -14 | 0.75*
Cc1ccc(C(=O)N/C(=C\c2ccco2)C(=O)Nc2ccccc2C)cc1 | 8 | 1
CCc1ccc(N2NC(=O)CC2=O)cc1 | 10 | 0.73*
CC(=O)Nc1cccc(C(=O)/C=C/c2ccc(/C=C/C(=O)c3cccc(NC(C)=O)c3)cc2)c1 | 14 | 1.2
O=C(Nc1ccc(Cl)cc1)Nc1nnc(-c2cccs2)s1 | 14 | 0.69*
COC(=O)CN(c1ccc(C)c(C)c1)S(C)(=O)=O | 6 | 1.1
CCN1C(=O)/C(=C/c2cccc(OC(=O)c3ccccc3I)c2)SC1=S | 15 | 0.74*
CCOc1ccc(NC(=S)NC(=O)/C=C/c2ccc(OC)c(OC)c2)c([N+](=O)[O-])c1 | -6 | 0.8*
Cc1ccc(OCCNc2cc(N3CCN(C)CC3)ccc2[N+](=O)[O-])cc1C | 21 | 0.61*
O=C(Nc1ccc(-c2nc3ccccc3o2)c(O)c1)c1ccc(-c2cccc(Cl)c2)o1 | -38 | 1.2
COc1cccc(/C=C2/SC(=S)N(CC(=O)O)C2=O)c1O | 6 | 0.98
Cc1ccc(C)c(NC(=S)NC(NC(=O)c2ccccc2F)C(Cl)(Cl)Cl)c1 (stereo unspecified) | 4 | 1
O=C(Nc1cccc(C(=O)O)c1)/C(=C/c1cccc([N+](=O)[O-])c1)NC(=O)c1ccccc1 | -5 | 1

Screening results from PubChem BioAssay.
